The text below walks through data of ChEMBL document CHEMBL2218924, “A broad activity screen in support of a chemogenomic map for kinase signalling research and drug discovery” (Biochem J, 2013).

Assay [1] concerns the target Mitogen-activated protein kinase 11 (Homo sapiens) (UniProt Q15759). As to conditions: at 1 µM.
Assay [2] shares this target. As to conditions: at 10 µM.
In assay [3] the target is T1, Mitogen-activated protein kinase 13 (Homo sapiens) (UniProt O15264).
T1 sequence (whole entry): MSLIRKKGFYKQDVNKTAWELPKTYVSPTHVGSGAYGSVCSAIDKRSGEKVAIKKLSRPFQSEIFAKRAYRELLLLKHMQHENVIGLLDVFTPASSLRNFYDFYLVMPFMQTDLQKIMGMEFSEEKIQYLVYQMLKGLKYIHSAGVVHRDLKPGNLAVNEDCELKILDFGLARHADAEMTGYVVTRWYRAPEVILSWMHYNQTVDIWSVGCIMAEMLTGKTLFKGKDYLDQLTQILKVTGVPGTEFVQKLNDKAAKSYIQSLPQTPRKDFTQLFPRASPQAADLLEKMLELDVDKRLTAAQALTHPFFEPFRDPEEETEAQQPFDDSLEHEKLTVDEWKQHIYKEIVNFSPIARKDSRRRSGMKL
As to conditions: at 1 µM.

The target of assay [4] is T1, Mitogen-activated protein kinase 13 (Homo sapiens). As to conditions: at 10 µM.
For assay [5], the target named is T2, Serine/threonine-protein kinase Sgk1 (Homo sapiens) (UniProt O00141).
T2 sequence (whole entry): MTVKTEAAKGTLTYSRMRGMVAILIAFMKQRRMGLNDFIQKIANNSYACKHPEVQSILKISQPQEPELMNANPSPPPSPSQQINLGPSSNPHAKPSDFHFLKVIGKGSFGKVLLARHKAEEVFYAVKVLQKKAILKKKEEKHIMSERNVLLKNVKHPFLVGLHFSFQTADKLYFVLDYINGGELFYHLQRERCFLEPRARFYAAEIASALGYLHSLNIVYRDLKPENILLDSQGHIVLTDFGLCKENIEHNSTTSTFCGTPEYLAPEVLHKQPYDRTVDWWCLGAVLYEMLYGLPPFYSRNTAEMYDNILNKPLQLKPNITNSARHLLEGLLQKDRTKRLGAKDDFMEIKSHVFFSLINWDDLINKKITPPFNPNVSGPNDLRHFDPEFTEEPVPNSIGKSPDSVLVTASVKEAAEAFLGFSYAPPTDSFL
As to conditions: at 1 µM.

Assay [6] addresses T2, Serine/threonine-protein kinase Sgk1 (Homo sapiens). As to conditions: at 10 µM.
Assay [7] addresses T3, Serine/threonine-protein kinase Sgk2 (Homo sapiens) (UniProt Q9HBY8).
T3 sequence (whole entry): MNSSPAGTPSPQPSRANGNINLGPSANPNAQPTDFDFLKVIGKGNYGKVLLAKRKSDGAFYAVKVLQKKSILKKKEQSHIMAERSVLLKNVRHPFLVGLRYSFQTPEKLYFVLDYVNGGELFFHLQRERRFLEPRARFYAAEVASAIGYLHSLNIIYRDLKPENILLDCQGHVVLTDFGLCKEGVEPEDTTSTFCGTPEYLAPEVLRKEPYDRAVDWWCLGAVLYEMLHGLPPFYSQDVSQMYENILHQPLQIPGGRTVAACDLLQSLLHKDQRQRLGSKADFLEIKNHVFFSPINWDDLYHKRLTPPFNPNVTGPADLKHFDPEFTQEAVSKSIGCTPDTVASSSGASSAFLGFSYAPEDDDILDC
As to conditions: at 1 µM.

In assay [8] the target is T3, Serine/threonine-protein kinase Sgk2 (Homo sapiens). As to conditions: at 10 µM.
The target of assay [9] is T4, Serine/threonine-protein kinase Sgk3 (Homo sapiens) (UniProt Q96BR1).
T4 sequence (whole entry): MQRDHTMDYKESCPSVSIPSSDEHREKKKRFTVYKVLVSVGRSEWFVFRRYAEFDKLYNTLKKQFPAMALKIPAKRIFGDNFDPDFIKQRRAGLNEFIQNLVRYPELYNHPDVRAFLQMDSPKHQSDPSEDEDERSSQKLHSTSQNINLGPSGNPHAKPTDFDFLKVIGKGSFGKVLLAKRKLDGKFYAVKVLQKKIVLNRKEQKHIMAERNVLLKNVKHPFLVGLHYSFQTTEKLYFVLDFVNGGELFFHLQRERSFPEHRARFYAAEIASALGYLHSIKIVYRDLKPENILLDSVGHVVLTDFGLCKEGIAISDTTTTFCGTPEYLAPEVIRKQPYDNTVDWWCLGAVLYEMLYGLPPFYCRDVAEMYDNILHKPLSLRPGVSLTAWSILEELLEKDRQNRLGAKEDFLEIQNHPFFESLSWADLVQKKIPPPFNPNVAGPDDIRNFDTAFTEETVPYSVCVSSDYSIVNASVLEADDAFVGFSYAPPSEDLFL
As to conditions: at 10 µM.

Assay [10] deals with Serine/threonine-protein kinase SIK1 (Homo sapiens) (UniProt P57059). As to conditions: at 1 µM.
Chain of Serine/threonine-protein kinase SIK1 (Homo sapiens) (P57059 whole entry): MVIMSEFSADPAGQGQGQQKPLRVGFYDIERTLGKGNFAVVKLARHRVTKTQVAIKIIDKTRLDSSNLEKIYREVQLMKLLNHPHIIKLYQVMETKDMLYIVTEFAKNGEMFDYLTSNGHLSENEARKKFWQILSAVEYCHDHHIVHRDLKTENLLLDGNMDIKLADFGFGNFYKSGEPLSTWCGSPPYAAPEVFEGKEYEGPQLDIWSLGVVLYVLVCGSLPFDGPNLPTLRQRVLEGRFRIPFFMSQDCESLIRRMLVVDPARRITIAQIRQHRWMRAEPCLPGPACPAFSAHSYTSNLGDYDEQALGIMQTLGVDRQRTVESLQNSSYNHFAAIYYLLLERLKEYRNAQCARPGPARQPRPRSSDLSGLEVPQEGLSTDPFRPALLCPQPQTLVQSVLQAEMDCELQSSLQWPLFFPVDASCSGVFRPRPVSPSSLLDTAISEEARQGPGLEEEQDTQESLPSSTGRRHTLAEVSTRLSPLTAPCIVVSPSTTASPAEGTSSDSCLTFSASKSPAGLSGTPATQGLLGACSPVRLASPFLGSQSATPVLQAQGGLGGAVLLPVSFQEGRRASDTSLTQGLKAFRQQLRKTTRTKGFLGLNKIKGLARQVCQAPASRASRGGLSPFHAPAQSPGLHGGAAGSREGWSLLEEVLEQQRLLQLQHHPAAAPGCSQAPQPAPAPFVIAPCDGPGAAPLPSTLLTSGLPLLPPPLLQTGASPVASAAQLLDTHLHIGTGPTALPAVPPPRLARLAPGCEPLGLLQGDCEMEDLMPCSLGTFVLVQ
Assay [11] shares this target. As to conditions: at 10 µM.
Assay [12] concerns the target SRSF protein kinase 1 (Homo sapiens) (UniProt Q96SB4). As to conditions: at 1 µM.
The target is the same in assay [13]. As to conditions: at 10 µM.
Assay [14] deals with SRSF protein kinase 2 (Homo sapiens) (UniProt P78362). As to conditions: at 1 µM.
Chain of SRSF protein kinase 2 (Homo sapiens) (P78362 whole entry, looked up): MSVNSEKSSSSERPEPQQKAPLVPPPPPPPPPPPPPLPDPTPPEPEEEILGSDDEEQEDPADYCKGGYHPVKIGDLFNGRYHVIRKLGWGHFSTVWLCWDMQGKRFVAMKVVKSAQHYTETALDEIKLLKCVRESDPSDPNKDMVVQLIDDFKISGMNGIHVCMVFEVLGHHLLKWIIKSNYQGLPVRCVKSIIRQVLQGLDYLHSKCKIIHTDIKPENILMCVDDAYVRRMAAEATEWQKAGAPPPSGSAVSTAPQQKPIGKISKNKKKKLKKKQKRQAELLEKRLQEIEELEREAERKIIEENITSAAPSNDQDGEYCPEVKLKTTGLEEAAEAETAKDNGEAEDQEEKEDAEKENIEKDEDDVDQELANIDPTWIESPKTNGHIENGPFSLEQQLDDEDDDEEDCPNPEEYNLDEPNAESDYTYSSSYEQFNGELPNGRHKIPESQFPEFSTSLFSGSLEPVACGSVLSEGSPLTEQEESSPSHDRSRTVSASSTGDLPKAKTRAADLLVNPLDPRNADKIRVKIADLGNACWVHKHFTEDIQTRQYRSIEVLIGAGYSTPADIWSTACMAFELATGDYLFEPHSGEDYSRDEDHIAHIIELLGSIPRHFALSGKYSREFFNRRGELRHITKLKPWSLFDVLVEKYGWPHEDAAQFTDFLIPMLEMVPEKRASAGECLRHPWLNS
Assay [15] has the same target. As to conditions: at 10 µM.
Assay [16] has as its target Serine/threonine-protein kinase 33 (Homo sapiens) (UniProt Q9BYT3). As to conditions: at 1 µM.
Assay [17] has the same target. As to conditions: at 10 µM.
Assay [18] addresses Serine/threonine-protein kinase PLK2 (Homo sapiens) (UniProt Q9NYY3). As to conditions: at 1 µM.
Assay [19] has the same target. As to conditions: at 10 µM.
The target of assay [20] is Tyrosine-protein kinase SYK (Homo sapiens) (UniProt P43405). As to conditions: at 1 µM.

Structures are written as SMILES.

Chain of Mitogen-activated protein kinase 11 (Homo sapiens) (Q15759 whole entry): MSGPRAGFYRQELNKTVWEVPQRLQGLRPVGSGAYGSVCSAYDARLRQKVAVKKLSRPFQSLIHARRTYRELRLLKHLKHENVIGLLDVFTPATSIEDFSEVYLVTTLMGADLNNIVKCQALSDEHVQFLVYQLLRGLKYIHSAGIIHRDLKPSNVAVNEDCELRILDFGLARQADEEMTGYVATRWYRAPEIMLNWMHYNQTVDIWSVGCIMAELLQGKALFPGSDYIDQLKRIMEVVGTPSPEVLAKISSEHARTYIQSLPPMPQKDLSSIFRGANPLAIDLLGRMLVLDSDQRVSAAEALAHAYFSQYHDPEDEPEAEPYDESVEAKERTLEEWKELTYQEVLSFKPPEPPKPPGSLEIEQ
Chain of Serine/threonine-protein kinase PLK2 (Homo sapiens) (Q9NYY3 whole entry, looked up): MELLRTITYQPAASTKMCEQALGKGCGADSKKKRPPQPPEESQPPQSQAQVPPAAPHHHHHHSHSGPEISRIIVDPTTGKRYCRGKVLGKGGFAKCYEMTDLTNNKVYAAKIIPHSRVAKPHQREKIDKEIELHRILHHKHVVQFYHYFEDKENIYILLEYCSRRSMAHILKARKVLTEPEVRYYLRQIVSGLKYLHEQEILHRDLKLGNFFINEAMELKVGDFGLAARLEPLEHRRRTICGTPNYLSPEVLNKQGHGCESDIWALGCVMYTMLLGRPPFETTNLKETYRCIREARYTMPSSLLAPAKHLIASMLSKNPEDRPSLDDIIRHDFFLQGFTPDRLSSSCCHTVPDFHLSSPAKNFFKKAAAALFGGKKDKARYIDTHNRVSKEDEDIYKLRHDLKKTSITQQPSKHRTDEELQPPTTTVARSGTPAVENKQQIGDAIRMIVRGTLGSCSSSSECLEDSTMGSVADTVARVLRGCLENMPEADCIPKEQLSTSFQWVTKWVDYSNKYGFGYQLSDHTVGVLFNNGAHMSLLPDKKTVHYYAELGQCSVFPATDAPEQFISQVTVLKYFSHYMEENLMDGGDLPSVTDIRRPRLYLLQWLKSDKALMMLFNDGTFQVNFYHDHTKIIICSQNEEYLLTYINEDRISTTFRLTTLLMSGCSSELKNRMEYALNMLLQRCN
Chain of Serine/threonine-protein kinase 33 (Homo sapiens) (Q9BYT3 whole entry, looked up): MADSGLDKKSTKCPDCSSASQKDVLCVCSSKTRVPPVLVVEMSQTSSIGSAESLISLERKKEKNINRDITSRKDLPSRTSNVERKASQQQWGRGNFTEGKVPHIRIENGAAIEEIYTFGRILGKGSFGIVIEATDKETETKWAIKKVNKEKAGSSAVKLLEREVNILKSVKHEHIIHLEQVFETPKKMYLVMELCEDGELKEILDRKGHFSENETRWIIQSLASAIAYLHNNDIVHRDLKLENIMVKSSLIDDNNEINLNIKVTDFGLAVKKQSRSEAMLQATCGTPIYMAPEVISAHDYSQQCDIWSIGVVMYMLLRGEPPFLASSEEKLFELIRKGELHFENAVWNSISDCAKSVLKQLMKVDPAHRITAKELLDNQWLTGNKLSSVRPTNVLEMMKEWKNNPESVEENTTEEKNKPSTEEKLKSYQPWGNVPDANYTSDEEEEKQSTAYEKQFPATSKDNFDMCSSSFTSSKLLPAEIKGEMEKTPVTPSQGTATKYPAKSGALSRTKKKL
Chain of SRSF protein kinase 1 (Homo sapiens) (Q96SB4 whole entry): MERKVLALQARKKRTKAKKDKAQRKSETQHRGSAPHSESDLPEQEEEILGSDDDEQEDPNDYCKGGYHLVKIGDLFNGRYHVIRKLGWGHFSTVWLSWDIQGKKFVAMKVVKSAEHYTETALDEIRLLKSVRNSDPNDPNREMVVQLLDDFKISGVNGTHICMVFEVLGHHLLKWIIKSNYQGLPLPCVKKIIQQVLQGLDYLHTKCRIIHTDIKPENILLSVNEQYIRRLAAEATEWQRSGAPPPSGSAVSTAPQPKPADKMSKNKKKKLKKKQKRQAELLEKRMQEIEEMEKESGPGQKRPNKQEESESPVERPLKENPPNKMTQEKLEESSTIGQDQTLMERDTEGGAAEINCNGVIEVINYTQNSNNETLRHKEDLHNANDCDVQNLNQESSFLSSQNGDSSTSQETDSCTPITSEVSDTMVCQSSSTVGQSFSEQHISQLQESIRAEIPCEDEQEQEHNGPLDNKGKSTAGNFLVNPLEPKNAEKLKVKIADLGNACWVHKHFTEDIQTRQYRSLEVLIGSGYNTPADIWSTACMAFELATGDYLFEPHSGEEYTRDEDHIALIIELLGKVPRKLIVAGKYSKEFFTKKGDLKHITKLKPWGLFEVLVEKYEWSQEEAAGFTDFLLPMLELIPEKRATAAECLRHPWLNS

Take `O=C1Nc2cc(Br)ccc2/C1=C1/Nc2ccccc2/C1=N\O`: the residual activity in assay [1] was found to be 97%; in [2], 92%; in assay [3], 89%; in assay [4], 92%; in assay [5], 28%; in assay [6], 14%. For the same compound, the residual activity in assay [7] came out at 47%; in [8], 55%; in assay [9], 64%; in assay [10], 18%; in [11], 8%; in [12] it was 98%. In addition, the residual activity was 84% in [13]; 88% in assay [14]; 70% in [15]; 73% in assay [16]; 72% in assay [17]; 97% in assay [18]. In addition, the results for the residual activity in assay [19] and in [20] were 96% and 70%, respectively.

Consider `NC(=O)c1ccc2[nH]c(-c3ccc(Oc4ccc(Cl)cc4)cc3)nc2c1`, for which the residual activity in assay [1] was 99%; in [2], 101%; in assay [3] it was 105%; in [4], 101%; in assay [5] it was 90%; in assay [6], 174%. Further, the residual activity in [7] was 112%; in assay [8], 104%; in [9] it was 103%; in [10], 108%; in assay [11], 107%; in assay [12], 94%. Besides, the residual activity amounted to 64% in assay [13]; 81% in [14]; 76% in [15]; 96% in assay [16]; 85% in [17]; 90% in [18]. Besides, the figures for the residual activity in [19] and in assay [20] were 93% and 109%, respectively.

`Nc1cccc(-c2cc3c(Oc4cccc(O)c4)ncnc3[nH]2)c1`: the residual activity in assay [1] turned out to be 28%; in assay [2] it was 7%; in assay [3] it was 105%; in [4] it was 91%; in [5], 96%; in [6], 96%. Also, the residual activity in assay [7] came out at 101%; in [8], 73%; in assay [10], 8%; in [11] it was 2%; in assay [12] it was 103%; in assay [13], 80%. Moreover, the residual activity amounted to 101% in [14]; 71% in assay [15]; 90% in assay [16]; 61% in [17]; 96% in [18]; 65% in assay [19]. Also, in assay [20], the residual activity turned out to be 18%.

As for `COc1cc2ncc(-c3ccccc3)nc2cc1OC`, the residual activity in assay [5] came to 98%; in assay [6] it was 95%; in assay [7], 96%; in assay [8] it was 76%; in [15], 90%.

Take `Cn1cc(/C=C2\C(=O)Nc3ccc(S(N)(=O)=O)cc32)c2ccccc21`: the residual activity came out at 98% in assay [1]; 99% in [2]; 98% in assay [4]; 85% in assay [5]; 58% in assay [6]; 74% in assay [7]. Also, the residual activity in assay [8] is 61%; in [9], 86%; in assay [10] it was 24%; in assay [11], 11%; in assay [12] it was 39%; in [13], 13%. The residual activity in assay [14] amounted to 36%; in assay [15] it was 13%; in assay [16], 22%; in assay [17], 10%; in assay [18], 94%; in assay [19], 65%. For the same compound, in [20], the residual activity stood at 38%.

As to `COc1ccc(S(=O)(=O)N(CCO)c2ccccc2CN(C)C/C=C/c2ccc(Cl)cc2)cc1`, the residual activity in assay [1] came to 94%; in assay [2], 88%; in assay [3], 106%; in assay [4] it was 92%; in assay [5], 85%; in [6], 89%. Also, the residual activity in assay [7] came to 115%; in assay [8], 96%; in assay [9], 78%; in assay [10], 119%; in [11], 79%; in [12], 117%. The residual activity was 96% in assay [13]; 105% in assay [14]; 81% in assay [15]; 93% in assay [16]; 91% in [17]; 99% in assay [19]. The residual activity in [20] came out at 97%.

`COc1ccc(OC)c2c(=S)c3ccccc3[nH]c12`: the residual activity turned out to be 112% in assay [1]; 96% in [2]; 104% in assay [3]; 97% in assay [4]; 90% in assay [5]; 82% in assay [6]. Further, the residual activity in [7] was determined as 97%; in assay [8], 93%; in assay [9], 83%; in [10], 118%; in [12], 91%; in assay [13], 88%. The residual activity in assay [14] came out at 97%; in assay [15], 82%; in assay [16], 94%; in assay [17], 77%; in assay [18] it was 89%; in [19], 91%. Further, the residual activity in assay [20] is 94%.

As to `C[C@@H](N)[C@H]1CC[C@H](C(=O)Nc2ccncc2)CC1`, the residual activity in assay [1] turned out to be 114%; in assay [2], 120%; in assay [3], 112%; in assay [4], 111%; in assay [5] it was 100%; in assay [6] it was 94%. The residual activity in assay [7] was determined as 97%; in assay [8] it was 96%; in [9] it was 105%; in [11], 115%; in assay [12], 95%; in assay [13], 103%. Moreover, the residual activity in [14] worked out at 103%; in [15], 113%; in assay [16] it was 106%; in [18] it was 100%; in [19], 101%; in [20], 110%.
